Measurements: PubChem BioAssay AID1347418 (Sanford-Burnham Center for Chemical Genomics, 2020)
About 750 (58%) of roughly 1,300 compounds were called active. The list shows a part of the results. Residues, ends and D or L forms follow the SMILES beside them. *: point of attachment. Cbz = O=C(OCc1ccccc1)*

These molecules were tested against Sulfhydryl oxidase 1 (Homo sapiens) (UniProt O00391) (assay: QSOX1 enzyme inhibitors, primary screen, biochemical, ROS-Glo H2O2 luminescence, HTS (AID 1347418)). Details: recombinant QSOX1, ROS-Glo H2O2 luminescence; at 12.5 µM; hits give high values; active = any value above zero.
Sequence of Sulfhydryl oxidase 1 (Homo sapiens) (O00391 whole entry, looked up): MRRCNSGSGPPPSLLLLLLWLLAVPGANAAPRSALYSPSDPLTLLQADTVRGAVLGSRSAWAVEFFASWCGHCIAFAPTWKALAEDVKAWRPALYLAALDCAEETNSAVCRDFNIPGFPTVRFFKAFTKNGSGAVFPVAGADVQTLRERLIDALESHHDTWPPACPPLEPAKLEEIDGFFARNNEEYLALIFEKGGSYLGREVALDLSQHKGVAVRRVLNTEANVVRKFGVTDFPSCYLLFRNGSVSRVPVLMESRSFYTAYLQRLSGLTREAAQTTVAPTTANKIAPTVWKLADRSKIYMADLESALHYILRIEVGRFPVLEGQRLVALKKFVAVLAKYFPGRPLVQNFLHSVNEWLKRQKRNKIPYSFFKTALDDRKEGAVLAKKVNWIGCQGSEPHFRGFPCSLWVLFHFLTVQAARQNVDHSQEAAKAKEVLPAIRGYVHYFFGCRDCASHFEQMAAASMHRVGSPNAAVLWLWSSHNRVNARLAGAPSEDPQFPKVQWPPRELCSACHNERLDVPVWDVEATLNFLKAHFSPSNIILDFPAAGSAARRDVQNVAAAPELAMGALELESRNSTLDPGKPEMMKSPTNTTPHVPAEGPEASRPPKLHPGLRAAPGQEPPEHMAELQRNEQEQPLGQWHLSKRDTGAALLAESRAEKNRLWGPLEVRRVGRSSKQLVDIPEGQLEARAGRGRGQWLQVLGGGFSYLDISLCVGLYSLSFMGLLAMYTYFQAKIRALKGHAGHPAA

SMILES	inhibition
COc1cc(SC)ccc1C(=O)N1CCC(Cc2ccccc2)CC1	1.4% (active)
O=C1c2c(O)cc(O)cc2OC(c2ccc(O)c(O)c2)C1O (configuration not stated)	9.8% (active)
COC(=O)C1=C(C)NC(C)=C(C(=O)OC)C1c1ccccc1[N+](=O)[O-]	-1.1% (inactive)
NCCCCNCCCN	1.5% (active)
N=C(N)SCCc1cnc[nH]1	2.7% (active)
NC(N)=NCc1cccc(I)c1	3.9% (active)
NC[C@H]1O[C@@H](n2cnc3c(N)ncnc32)[C@H](O)[C@@H]1O	-4.6% (inactive)
CC1=C(/C=C/C(C)=C/C=C/C(C)=C/C(=O)O)C(C)(C)CCC1	2.4% (active)
C=C1N=C(N=NC2=C(S(=O)(=O)[O-])[C+]=C(S(=O)(=O)[O-])[C+]=C2)[C+](COP(=O)([O-])O)C(C=O)=C1O	-3.7% (inactive)
Nc1nc(OCc2ccccc2)c2[nH]cnc2n1	2% (active)
C[C@@H](CN1CCC(Cc2ccccc2)CC1)[C@@H](O)c1ccc(O)cc1	3.4% (active)
OCC1O[C@H](O)C(Cl)C(O)C1O (some centres not stated)	4.9% (active)
CN(C)c1ccc(/C=C2\C(=O)Nc3ccccc32)cc1	42.8% (active)
NCCCCN=C(N)N	2.1% (active)
O=C(O)CP(=O)(O)O	-4% (inactive)
O=C1Cc2c([nH]c3ccc(Br)cc23)-c2ccccc2N1	-0.3% (inactive)
CC1C(=O)N(C)C(=O)c2nc[nH]c21 (configuration not stated)	0.5% (active)
Nc1nc(N)c2nc(-c3ccccc3)c(N)nc2n1	-0.8% (inactive)
C[C@]12C=CC(=O)C=C1CC[C@H]1[C@@H]3C[C@@H](O)[C@](O)(C(=O)CO)[C@@]3(C)C[C@H](O)[C@@]12F	-107% (inactive)
N[C@H](C(=O)O)[C@H](O)C(=O)O	0.9% (active)
O=C1c2ccccc2-c2n[nH]c3cccc1c23	12.7% (active)
C=CCN1CCc2cc(O)c(O)cc2C(c2ccccc2)C1 (configuration not stated)	18% (active)
O=C(O)C1=CCCNC1	-2.5% (inactive)
Cn1cc(C2=C(c3ccc(Cl)cc3Cl)C(=O)NC2=O)c2ccccc21	-1.7% (inactive)
CC(=O)/C=C1\C(=O)N(C)c2ccccc21	7.8% (active)
Cc1cc(NC2CCCCC2)nc(-n2nc(C)cc2C)n1	1.1% (active)

SMILES	inhibition
NCCC1CCCC(CCN)N1 (configuration not stated)	-5.7% (inactive)
N=C(N)c1ccccc1	-3.7% (inactive)
CN1Cc2sccc2C(c2ccc(O)c(O)c2)C1 (configuration not stated)	23.4% (active)
O=C(O)CN(CCOCCOCCN(CC(=O)O)CC(=O)O)CC(=O)O	-5.4% (inactive)
Cc1cccc(C(=O)NCN2CCN(c3ccccc3C#N)CC2)c1	-1.8% (inactive)
OC[C@H]1O[C@H](n2cnc3c(N[C@H]4CCC[C@@H]4O)ncnc32)[C@H](O)[C@@H]1O	-1.9% (inactive)
O=C(Nc1ccncc1)c1cc([N+](=O)[O-])ccc1Cl	-4.2% (inactive)
COc1cc(N)c(Cl)cc1C(=O)OCCN1CCCCC1	0.5% (active)
CC(C)(CO)Cc1cc(C(C)(C)C)c(O)c(C(C)(C)C)c1	4.9% (active)
COC(=O)Nc1nc2ccc(C(=O)c3cccs3)cc2[nH]1	-0.8% (inactive)
CN/C(=C\[N+](=O)[O-])NCCSCc1ccc(CN(C)C)o1	-12.3% (inactive)
c1cnc(N2CCN(Cc3ccc4c(c3)OCO4)CC2)nc1	-0.2% (inactive)
N#C/C(=C\c1ccc(O)c(O)c1)C(=O)c1ccc(O)c(O)c1	17.4% (active)
Nc1ncnc2n[nH]c(Nc3ccc(F)cc3)c12	19.7% (active)
O=c1cc(-c2ccc(O)cc2)oc2cc(O)cc(O)c12	15.3% (active)
Cc1ccccc1C(OCCN(C)C)c1ccccc1 (configuration not stated)	-1.5% (inactive)
COC(=O)C(C)(N)Cc1ccc(O)cc1 (configuration not stated)	-0.8% (inactive)
N[C@H](C(=O)O)c1cc(O)cc(O)c1	-6.1% (inactive)
Oc1ccccc1O	5.6% (active)
Cc1ccc(C(=O)Nc2ccc(S(=O)(=O)[O-])c3c2C(S(=O)(=O)[O-])=[C+]C(S(=O)(=O)O)=[C+]3)cc1NC(=O)c1cccc(NC(=O)Nc2cccc(C(=O)Nc3cc(C(=O)Nc4ccc(S(=O)(=O)[O-])c5c4C(S(=O)(=O)[O-])=[C+]C(S(=O)(=O)O)=[C+]5)ccc3C)c2)c1	-5.3% (inactive)
OCCN1CCN(CCCN2c3ccccc3Sc3ccc(Cl)cc32)CC1	45.4% (active)
C/C(=C\c1ccc(C(=O)O)cc1)c1ccc2c(c1)C(C)(C)CCC2(C)C	1.8% (active)
Nc1ncnc2c1c(I)cn2[C@@H]1C[C@H](N)[C@@H](O)[C@H]1O	2.7% (active)
CCN1/C(=C/C(C)=O)Sc2ccc(OC)cc21	10.3% (active)
CC(C)NCC(O)COc1ccc(COCCOC(C)C)cc1 (configuration not stated)	3.9% (active)
CC(=O)O[C@H]1Cc2ccccc2N(C(N)=O)c2ccccc21	0.3% (active)

SMILES	inhibition
CN(C)C(N)=NCCC[C@H](N)C(=O)O	0.3% (active)
CCCCCCC(=O)OC1CC(C)(C)NC(C)(C)C1	1.1% (active)
C[C@H](CS)C(=O)N1CCC[C@H]1C(=O)O	0.1% (active)
O=C(O)c1ccccc1Nc1cccc(OCc2ccc3ccccc3n2)c1	7.4% (active)
O=C1NC(=O)/C(=C/c2ccc3nccnc3c2)S1	4.5% (active)
Oc1cc2c(c(Cl)c1O)CCNCC2c1ccccc1 (configuration not stated)	24.1% (active)
O=C(NCCN1CCOCC1)c1ccc(Cl)cc1	-3.4% (inactive)
FC(F)(F)c1ccccc1-n1ccnc1	4% (active)
COCCOC(=O)C1=C(C)NC(C)=C(C(=O)OC/C=C/c2ccccc2)C1c1cccc([N+](=O)[O-])c1 (configuration not stated)	5.1% (active)
O=[N+]([O-])c1ccc(CSc2ncnc3c2ncn3[C@@H]2O[C@H](CO)[C@H](O)C2O)cc1 (some centres not stated)	-2.9% (inactive)
NCC(O)c1ccc(O)c(O)c1 (configuration not stated)	7.1% (active)
O=C(Nc1ccc([N+](=O)[O-])cc1Cl)c1cc(Cl)ccc1O	8% (active)
CN1CCN(CC(=O)N2c3ccccc3C(=O)Nc3cccnc32)CC1	-2.7% (inactive)
OC[C@H]1O[C@@H](n2cnc3c(NC4CCCC4)ncnc32)C(O)[C@H]1O (some centres not stated)	0.7% (active)
Nc1ncnc2c1ncn2[C@@H]1O[C@H](COP(=O)(O)OP(=O)(O)OP(=O)(O)OP(=O)(O)OC[C@@H]2O[C@H](n3cnc4c(N)ncnc43)C(O)[C@@H]2O)[C@H](O)C1O (some centres not stated)	3.7% (active)
NC/C=C/C(=O)O	-2.4% (inactive)
COc1cc(C(O)CO)ccc1O (configuration not stated)	4.8% (active)
CN1CCc2cc(NC(=O)Nc3cccnc3)ccc21	7.1% (active)
CN1C2CCC1CC(OC(=O)C(O)c1ccccc1)C2 (configuration not stated)	-5.9% (inactive)
COc1cccc(OC)c1OCCNCC1COc2ccccc2O1 (configuration not stated)	1.9% (active)
O=NN(CCCl)C(=O)NCCCl	-3.4% (inactive)
NC(=O)N1c2ccccc2C=Cc2ccccc21	-1.4% (inactive)
COc1cc(OC)c(/C=C2/C(=O)Nc3ccccc32)c(OC)c1	-8.1% (inactive)
CN(C)S(=O)(=O)c1ccc2c(c1)/C(=C/c1cc3c([nH]1)CCCC3)C(=O)N2	-4.7% (inactive)
CC1COc2c(N3CCN(C)CC3)c(F)cc3c(=O)c(C(=O)O)cn1c23 (configuration not stated)	-1.5% (inactive)
CCN(CC)CCOC(=O)C1(C2CCCCC2)CCCCC1	-1.9% (inactive)

SMILES	inhibition
O=C(O)CCc1ccc(NCc2cccc(Oc3ccccc3)c2)cc1	13.1% (active)
CC(CN(C)C)CN1c2ccccc2CCc2ccccc21 (configuration not stated)	2% (active)
Nc1nc2c(cnn2CCc2ccccc2)c2nc(-c3ccco3)nn12	1.8% (active)
OC1(c2ccc(Cl)cc2)CCN(Cc2c[nH]c3ccccc23)CC1	-1.5% (inactive)
O=C(O)/C=C/C(O)c1ccc(Cl)cc1 (configuration not stated)	-2.6% (inactive)
CN(C)CCN(Cc1cccs1)c1ccccn1	7% (active)
CN=c1nc(-c2ccccc2)n(-c2ccccc2)s1	-4.5% (inactive)
CC(=O)c1ccc(S(=O)(=O)NC(=O)NC2CCCCC2)cc1	-5.7% (inactive)
OC[C@H]1NC[C@@H](O)[C@@H]1O	3.1% (active)
CN(C)CCC(c1ccccc1)c1ccccn1 (configuration not stated)	1.1% (active)
C[C@]12CCC(=O)C=C1CC[C@@H]1[C@@H]2[C@@H](O)C[C@@]2(C)[C@H]1CC[C@]2(O)C(=O)CO	-7.5% (inactive)
CC12C(=O)OC(=O)C1(C)C1CCC2O1 (configuration not stated)	-4% (inactive)
Cc1ccc(S(=O)(=O)/C=C/C#N)cc1	0.7% (active)
NCCCC(N)(C(=O)O)C(F)F (configuration not stated)	-2.3% (inactive)
CCCN1C[C@H](CSC)C[C@@H]2c3cccc4[nH]cc(c34)C[C@H]21	7.8% (active)
NC(N)=NCCCCN=C(N)N	7.2% (active)
CC(C)(C)c1ccc(C(=O)CCCN2CCC(OC(c3ccccc3)c3ccccc3)CC2)cc1	-3.2% (inactive)
NC1=NCC2c3ccccc3Cc3ccccc3N12 (configuration not stated)	1.4% (active)
CN(C)c1nc(N)c(C(=O)N=C(N)N)nc1Cl	0.7% (active)
COc1ccc(NC(=O)c2ccc(-c3ccc(-c4noc(C)n4)cc3C)cc2)cc1N1CCN(C)CC1	-1.1% (inactive)
OCC1NCC(O)C(O)C1O (configuration not stated)	0.3% (active)
NC(=O)c1ccc2[nH]ccc2c1	0.6% (active)
CN(C)C(=O)C(CCN1CCC(O)(c2ccc(Cl)cc2)CC1)(c1ccccc1)c1ccccc1	-0.9% (inactive)
CC(C)[C@H](NC(=O)OCc1ccccc1)C(=O)N[C@H](C=O)Cc1ccccc1 (Cbz-Val-Phe-aldehyde)	-1.6% (inactive)
